From the supplement of paper PMC10600219
Counter-ions that a name gives are not always drawn. The full ranking holds about 2,800 compounds; the median of “cell viability relative to vehicle” is about 0.98, and the lowest 2% start at about 0.45. For the sample, the lowest values were picked, then their nearest neighbours and some compounds at random.

test system: NCI-H2228 alectinib-DTP; experiment: cell viability relative to vehicle (fraction of vehicle); NCI-H2228 is an ALK-positive lung cancer line and DTP means drug-tolerant persister; higher = less growth inhibition; conditions: 100 nM; treatment time 6 days
Method in brief: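 Values give cell viability as a fraction of vehicle-treated cells. Parental and drug-tolerant persister NCI-H2228 cells (persisters made with 1000 nM of a targeted drug for 13 days) were exposed in 384-well plates to the 3114-agent TargetMol anti-cancer compound library at 100 nM, with DMSO as vehicle. ATP was then read after 6 days by the CellTiter-Glo 3D Cell Viability Assay.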

| Compound | cell viability |
| --- | --- |
| CC(C)C[C@H](NC(=O)[C@@H](O)[C@H](N)Cc1ccccc1)C(=O)O [Ubenimex] | 1.05 |
| CC(C)C[C@H](NC(=O)[C@@H](O)[C@H](N)Cc1ccccc1)C(=O)O [Bestatin hydrochloride] | 1.12 |
| CC(C)C[C@H](NC(=O)[C@@H](NC(=O)c1cccc(-c2ccccc2)n1)[C@@H](C)O)B(O)O [Delanzomib] | 0.301 |
| CNC(=O)[C@H](Cc1ccccc1)NC(=O)[C@H](CC(C)C)[C@H](CSc1cccs1)C(=O)NO [Batimastat] | 1.15 |
| CC(C)C[C@H](NC(=O)[C@H](Cc1ccccc1)NC(=O)c1cnccn1)B(O)O [Bortezomib] | 0.145 |
| CC(C(=O)Nc1cccc(/N=C/c2c(O)ccc3ccccc23)c1)c1ccccc1 (stereo not drawn) [Salermide] | 0.89 |
| O=C(Nc1ccc(C(O)(C(F)(F)F)C(F)(F)F)cc1)c1ccccc1Cl | 0.929 |
| Cn1cc(-c2cnn3c(N)c(Br)c([C@H]4CCCNC4)nc23)cn1 | 0.907 |
| C/C(=C1/C(=O)Nc2ccc(NC(N)=O)cc21)c1ccc[nH]1 | 1.02 |
| CCN(CC)CCOc1ccc(Nc2ncc3cc(-c4c(Cl)cccc4Cl)c(=O)n(C)c3n2)cc1 | 0.445 |
| CCN(CC)CCOc1ccc(Nc2nc(-c3ccccc3NC(=O)CCN3CCN(C)CC3)nc3ccccc23)cc1 | 1.16 |
| CSc1cccc(Nc2ncc3cc(-c4c(Cl)cccc4Cl)c(=O)n(C)c3n2)c1 | 0.665 |
| N#Cc1cc2cc(CN3CCC(Nc4ncnc5sc(CC(F)(F)F)cc45)CC3)ccc2[nH]1 | 1.04 |
| COc1ccc(-c2nc(-c3cc(C(F)(F)F)cc(C(F)(F)F)c3)n(Cc3ccc(C(N)=O)cc3)c2-c2ccc(OC)cc2)cc1 [Apoptozole] | 0.817 |
| COc1c(OCCCN2CCOCC2)ccc2c1N=C(NC(=O)c1cnc(N)nc1)N1CCN=C21 [Copanlisib] | 0.38 |
| COc1cc2ncnc(Nc3ccc(F)c(Cl)c3)c2cc1OCCCN1CCOCC1 [Gefitinib] | 0.881 |
| COc1cc2c(Oc3ccc(NC(=O)C4(C(=O)Nc5ccc(F)cc5)CC4)cc3F)ccnc2cc1OCCCN1CCOCC1 [Foretinib] | 0.882 |
| Cc1cc(C)c(S(=O)(=O)N(CCc2cccc(Br)c2)Cc2ccc(-c3cccc(S(C)(=O)=O)c3)cc2)c(C)c1 | 1.12 |
| N#C/C(=C/c1ccc(O)c(O)c1)C(=O)N1CCc2ccccc21 [Tyrphostin AG 528] | 1.03 |
| COc1ccc(C=C(C#N)c2cccnc2)cc1OC | 0.956 |
| COc1ccc2c3n(c(=NC(=O)c4cccnc4)nc2c1OC)CCN3 | 0.447 |
| CCc1nc2c(C)cc(N3CCN(CC(=O)N4CC(O)C4)CC3)cn2c1N(C)c1nc(-c2ccc(F)cc2)c(C#N)s1 | 1.02 |
| COc1cc(N2CCC(N3CCN(C)CC3)CC2)ccc1Nc1ncc(Cl)c(Nc2ccccc2S(=O)(=O)C(C)C)n1 | 0.942 |
| CNS(=O)(=O)c1ccccc1Nc1nc(Nc2ccc(N3CCN(C)CC3)cc2OC)ncc1Cl [ALK inhibitor 2] | 1 |
| CN1CCN(Cc2ccc(Nc3ncc(Cl)c(Nc4ccccc4S(=O)(=O)N(C)C)n3)cc2)CC1 | 0.122 |

| Compound | cell viability |
| --- | --- |
| CC/C(=C(/c1ccc(O)cc1)c1ccc(OCCNC)cc1)c1ccccc1 [Endoxifen E-isomer hydrochloride] | 1.12 |
| CN1C(N)=N[C@](C)(c2cc(NC(=O)c3ccc(F)cn3)ccc2F)CS1(=O)=O [Verubecestat] | 0.969 |
| Cn1cc(C[C@@H](N)C(=O)O)c2ccccc21 [Indoximod] | 1.14 |
| CN1CCc2c(c3ccccc3n2Cc2ccc(C(=O)NO)cc2)C1 [Tubastatin A HCl] | 0.892 |
| Cn1cc(CNCC2CCN(c3ncc(C(=O)NO)cn3)CC2)c2ccccc21 [Quisinostat] | 0.358 |
| CC(=O)OCC1=CO[C@@H](OC(=O)CC(C)C)[C@H]2C1=C[C@H](OC(=O)CC(C)(C)OC(C)=O)[C@]21CO1 [Acevaltrate] | 1.13 |
| Cc1cc([N+](=O)[O-])c(NS(=O)(=O)c2cccc(C(=O)O)c2)cc1-c1cccnc1 [Alofanib] | 0.978 |
| O=P(O)(O)O[C@H]1[C@H](OP(=O)(O)O)[C@@H](OP(=O)(O)O)[C@H](OP(=O)(O)O)[C@@H](OP(=O)(O)O)[C@H]1OP(=O)(O)O [Phytic acid] | 1.13 |
| CCNC(=O)Nc1ccc(-c2nc(N3CCOC[C@@H]3C)c3c(n2)C(C)(C)S(=O)(=O)C3)cc1 | 0.508 |
| COC(=O)Nc1ccc(-c2nc(N3CCOCC3)c3cnn(C4CCN(C(=O)OC)CC4)c3n2)cc1 | 0.855 |
| CN(C)C1CCN(C(=O)c2ccc(NC(=O)Nc3ccc(-c4nc(N5CCOCC5)nc(N5CCOCC5)n4)cc3)cc2)CC1 [Gedatolisib] | 0.385 |
| O=C(Nc1ncc([N+](=O)[O-])s1)c1ccccc1O [Tizoxanide] | 0.88 |
| COC(=O)C[C@](O)(CCCC(C)(C)O)C(=O)O[C@@H]1C(OC)=C[C@]23CCCN2CCc2cc4c(cc2[C@H]13)OCO4 [Homoharringtonine] | 0.2 |
| O=C(O)COc1ccc(Br)cc1/C=C1\SC(=S)N(Cc2cccnc2)C1=O [Skp2 Inhibitor C1] | 1.08 |
| CC(C)=CCc1cc2c(cc1O)O[C@H](c1ccc(O)cc1)CC2=O [Bavachin] | 1.01 |
| CC(C)(C)c1cc(NC(=O)Nc2ccc(Oc3ccnc4[nH]c(=O)cnc34)cc2F)n(-c2ccccc2)n1 | 1.12 |
| O=C(/C=C/c1cccnc1)NCCCCC1CCN(C(=O)c2ccccc2)CC1 | 0.452 |
| Nc1cc(F)ccc1NC(=O)c1ccc(CNC(=O)/C=C/c2cccnc2)cc1 [Chidamide] | 0.775 |
| Nc1ccc(/C=C/C(=O)NCc2cc3cc(-c4ccc(C(=O)N5CCC(F)(F)CC5)cc4)cc(-c4ccc(F)cc4)c3o2)cn1 | 1.25 |
| c1ccc(-c2oc3ncnc(NC[C@@H]4CCCO4)c3c2-c2ccccc2)cc1 | 1.06 |
| COC1=CC(=O)c2ccccc2C1=O [2-Methoxynaphthoquinone] | 1.06 |
| COc1ccc(-c2cc3c(C)nc(N)nc3n([C@H]3CC[C@H](OCCO)CC3)c2=O)cn1 | 0.398 |
| COc1cccc(-c2cc(F)ccc2[C@H]2Cc3nc(N)nc(C)c3C(=O)N2)n1 | 0.502 |
| CCn1c(=O)c(-c2cc[nH]n2)cc2c(C)nc(N)nc21 [Voxtalisib] | 0.86 |
| CCCCCCCCCC(=O)CC(O)S(=O)(=O)O (stereo not drawn) [Sodium houttuyfonate] | 1.08 |

| Compound | cell viability |
| --- | --- |
| CC(=O)OC(C)(C)CCC(=O)[C@](C)(O)[C@H]1[C@H](O)C[C@@]2(C)[C@@H]3CC=C4[C@@H](C[C@H](O)[C@@H](O)C4(C)C)[C@]3(C)C(=O)C[C@]12C [Cucurbitacin IIA] | 1.07 |
| Oc1ccc(C(c2c[nH]c3ccccc23)c2c[nH]c3ccccc23)cc1 | 1.08 |
| C[C@@H]1O[C@@H](O[C@@H]2[C@H](O)[C@@H](O)[C@H](O[C@H]3CC[C@@]4(C)C(CC[C@]5(C)C4C=C[C@]46OC[C@@]7(CCC(C)(C)CC74)[C@@H](O)C[C@]65C)C3(C)C)O[C@@H]2CO[C@@H]2O[C@H](CO)[C@@H](O)[C@H](O)[C@H]2O)[C@H](O)[C@H](O)[C@H]1O (stereo partly drawn) [Saikosaponin C] | 0.993 |
| COc1ccc(CC(=O)NC(/N=C(\NC#N)Nc2cccc3ncccc23)C(C)(C)C)cc1OC (stereo not drawn) | 0.985 |
| Cc1ccc(NC(=S)NNc2c([N+](=O)[O-])cc(C(F)(F)F)cc2[N+](=O)[O-])cc1Cl | 0.982 |
| COc1ccc(CCC(=O)O)cc1OC [3,4-Dimethoxyhydrocinnamic acid] | 0.856 |
| N#CN=C(NCCCCCCOc1ccc(Cl)cc1)Nc1ccncc1 | 0.165 |
| N=C(NCCCCCCNC(=N)NC(=N)Nc1ccc(Cl)cc1)NC(=N)Nc1ccc(Cl)cc1 [Chlorhexidine] | 1.17 |
| N=C(NCCCCCCNC(=N)NC(=N)Nc1ccc(Cl)cc1)NC(=N)Nc1ccc(Cl)cc1 [Chlorhexidine hydrochloride] | 1.02 |
| C[C@@H]1CC[C@]2(C(=O)O)CC[C@]3(C)C(=CC[C@@H]4[C@@]5(C)CC[C@H](O)[C@@](C)(CO)[C@@H]5CC[C@]43C)[C@@H]2[C@]1(C)O [Rutundic acid] | 1.02 |
| CCN(CC)CC(O)CNc1ccc(NCC2CO2)c2c1C(=O)c1ccccc1C2=O (stereo not drawn) | 0.831 |
| O=C(NCCCn1ccnc1)c1cc(-c2ccco2)on1 | 1.03 |
| C[C@H](CC(=O)C[C@@H](C)[C@H]1C[C@H](O)[C@@]2(C)C3=C(C(=O)C[C@]12C)[C@@]1(C)CCC(=O)C(C)(C)[C@@H]1C[C@@H]3O)C(=O)O [Ganoderic acid A] | 1.03 |
| CNC(=O)Nc1cc(Oc2cncc(C)c2)c(-c2ccc(OCC(C)(C)O)nc2)cn1 | 0.91 |
| COc1cc2cc(Oc3ccc4ccc(=O)oc4c3)c(=O)oc2cc1O [Daphnoretin] | 1.11 |
| COCC[n+]1c2c(n(Cc3cnccn3)c1C)C(=O)c1ccccc1C2=O | 0.0756 |
| CC(C)(NS(=O)(=O)c1ccc2c(Cl)cnc(N=C(N)N)c2c1)C(=O)O | 1.04 |
| CCC(=O)N1CCOc2c(cc(-c3ccc(OC)c(OC)c3)cc2OC[C@H]2CCCN(C)C2)C1 [I-CBP112 hydrochloride] | 0.963 |
| Cc1cc(N2C[C@@H](C)N[C@@H](C)C2)ncc1-c1ccc(-c2nc3c(ccn3C)c(=O)[nH]2)cc1 | 0.757 |
| CC(C)C[C@H](NC(=O)CNC(=O)c1cc(Cl)ccc1Cl)B(O)O [Ixazomib] | 0.28 |
| CC(C)C[C@H](NC(=O)CNC(=O)c1cc(Cl)ccc1Cl)B1OC(=O)C(CC(=O)O)(CC(=O)O)O1 | 0.342 |
| CCCC(C)NC(=O)c1ccc(Cl)c(Cl)c1 (stereo not drawn) | 1.07 |
| C[C@H](NC(=O)CNC(=O)c1cccc(Cl)c1)c1ccccc1 | 0.957 |
